Test results taken from publication PMC5540273 (PLoS ONE, 2017).

Columns and labels:
Settings in all cases: concentration: 1 μM,replicates: in singlicate; n = 1
PIP5K1A = system: PIP5K1A
PIP5K1C = system: PIP5K1C
PIP5K2B = system: PIP5K2B
PIP5K2C = system: T1, PIP5K2C
T1 construct: gene PIP4K2C

PKAC-alpha = system: T2, PKAC-alpha
T2 construct: gene PRKACA

PKAC-beta = system: T3, PKAC-beta
T3 construct: gene PRKACB

PKMYT1 = system: PKMYT1
PKN1 = system: PKN1
PKN2 = system: PKN2
PLK1 = system: PLK1
PLK2 = system: PLK2
PLK3 = system: PLK3
PLK4 = system: PLK4
PRKCD = system: PRKCD
PRKCE = system: PRKCE
PRKCH = system: PRKCH
PRKCI = system: PRKCI
PRKCQ = system: PRKCQ
PRKD1 = system: PRKD1
PRKD2 = system: PRKD2
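Also: KINOMEscan kinase panel screen.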

| SMILES | %Inh (PIP5K1A) [%] | %Inh (PIP5K1C) [%] | %Inh (PIP5K2B) [%] | %Inh (PIP5K2C) [%] | %Inh (PKAC-alpha) [%] | %Inh (PKAC-beta) [%] | %Inh (PKMYT1) [%] | %Inh (PKN1) [%] | %Inh (PKN2) [%] | %Inh (PLK1) [%] | %Inh (PLK2) [%] | %Inh (PLK3) [%] | %Inh (PLK4) [%] | %Inh (PRKCD) [%] | %Inh (PRKCE) [%] | %Inh (PRKCH) [%] | %Inh (PRKCI) [%] | %Inh (PRKCQ) [%] | %Inh (PRKD1) [%] | %Inh (PRKD2) [%] |
| --- | --- | --- | --- | --- | --- | --- | --- | --- | --- | --- | --- | --- | --- | --- | --- | --- | --- | --- | --- | --- |
| Cn1ccc2ncnc(Oc3ccc(NC(=O)Nc4cccc(C(F)(F)F)c4)c(Cl)c3)c21 | 0 | 48 | 2 | 0 | 0 | 0 | 0 | 0 | 0 | 0 | 2 | 22 | 9 | 0 | 0 | 0 | 8 | 7 | 0 | 15 |
| CCn1c(-c2nonc2N)nc2cncc(Br)c21 [SB-738004] | 54 | 53 | 28 | 38 | 11 | 0 | 6 | 0 | 4 | 18 | 8 | 14 | 76 | 21 | 92.8 | 58 | 36 | 6 | 0 | 11 |
| Cc1ccc2c(-c3ccnc(Nc4ccc(C(F)(F)F)cc4)n3)cnn2n1 [GW819776] | 15 | 0 | 0 | 82 | 14 | 20 | 0 | 0 | 0 | 25 | 15 | 33 | 9 | 5 | 0 | 0 | 22 | 0 | 0 | 0 |
| O=C(Nc1n[nH]c2cc(-c3ccco3)ccc12)C1CC1 [SB-737447] | 45 | 12 | 27 | 0 | 0 | 0 | 0 | 0 | 12 | 0 | 6 | 8 | 20 | 4 | 0 | 8 | 29 | 5 | 0 | 0 |
| Cc1n[nH]c2cc(Nc3ccnc(Nc4cccc(CN5CCOCC5)c4)n3)ccc12 [GW682569] | 57 | 70 | 33 | 71 | 0 | 0 | 0 | 46 | 0 | 0 | 15 | 53 | 72 | 0 | 51 | 0 | 26 | 0 | 0 | 0 |
| Cl.Nc1n[nH]c2cc(-c3ccccn3)ccc12 [GSK2189892] | 0 | 25 | 7 | 7 | 0 | 0 | 0 | 10 | 0 | 0 | 0 | 0 | 0 | 0 | 0 | 13 | 8 | 7 | 0 | 10 |
| CC(=O)Nc1nc2cnc(Nc3cc(NC(=O)c4cccc(CC(C)(C)C#N)c4)ccc3C)nc2s1 | 0 | 4 | 33 | 53 | 13 | 0 | 20 | 21 | 0 | 7 | 0 | 3 | 18 | 13 | 0 | 14 | 5 | 11 | 0 | 0 |
| Cc1cccc2c(-c3ccncc3)c(-c3ccc(F)cc3)nn12.Cl [GW461487] | 13 | 35 | 10 | 0 | 0 | 0 | 9 | 0 | 0 | 0 | 0 | 0 | 0 | 3 | 10 | 0 | 23 | 0 | 2 | 36 |
| OCCn1cc(-c2cnc3nnn(Cc4ccc5ncccc5c4)c3n2)cn1 | 1 | 3 | 0 | 0 | 0 | 0 | 0 | 0 | 0 | 0 | 0 | 50 | 4 | 0 | 49 | 0 | 0 | 0 | 5 | 0 |
